What is called cell viability is a read-out of living cells in per cent, often relative to untreated cells.

For the assay, the system named is MOLM14. Briefly: cell viability relative to vehicle control; higher = less cytotoxic. The conditions noted are these: 10 µM; SRSF2 genotype: SRSF2 wt/wt. The method, boiled down:
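Screening covered the Selleck bioactive, kinase and epigenetic probe libraries, less identity-inconsistent compounds, on CRISPR-edited mutant clones and isogenic wild-type clones of four leukaemia lines. Cells, at 2000 per well in 50 µL medium, received a single 10 µM acoustically dispensed dose. After 48 h the supernatant was removed and CellTiter-Glo luminescence was read. Viability was analysed in Genedata Screener as percent of the on-plate vehicle control.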
Consider `COc1cc(C(=O)OCCCCNC(=N)N)cc(OC)c1O` [Leonurine], for which the cell viability was found to be 104%.

`C[C@@H](Oc1ccc2[nH]nc(/C=C/c3cnn(CCO)c3)c2c1)c1c(Cl)cncc1Cl`: the cell viability came to 0.16%.

On to `COc1ccccc1S(=O)(=O)Nc1ccc2c(c1)CN(C)C(=O)N2`, for which the cell viability came out at 34.5%.

Take `Clc1cccc(CN=C2Nc3ccccc3NC23CCNCC3)c1` [Liproxstatin-1]: the cell viability was determined as 80.1%.

In the case of `O=C(O)c1ccc(O)c2ncccc12`, the cell viability was 102%.

Take `CO[C@H]1C[C@@H]2CC[C@@H](C)[C@@](O)(O2)C(=O)C(=O)N2CCCC[C@H]2C(=O)O[C@H]([C@H](C)C[C@@H]2CC[C@@H](OP(C)(C)=O)[C@H](OC)C2)CC(=O)[C@H](C)/C=C(\C)[C@@H](O)[C@@H](OC)C(=O)[C@H](C)C[C@H](C)/C=C/C=C/C=C/1C` [Deforolimus (MK-8669)]: the cell viability is 60.8%.

As to `Cc1ccc(-c2n[nH]c3c2C(c2cccc(O)c2)N(c2ccc(C(=O)O)cc2)C3=O)cc1` (centres undefined), the cell viability turned out to be 107%.

Turning to `C=C(C(=O)O)C1CCC(C)C2CCC(C)=CC12` (centres undefined) [Artemisic acid], the cell viability was 108%.

On to `CC(C)c1ccc(NC(=O)Cn2cnc3c2c(=O)n(C)c(=O)n3C)cc1`, for which the cell viability turned out to be 96.2%.
